Measured values: PubChem BioAssay AID588726 (The Scripps Research Institute Molecular Screening Center, 2011)
About 8,200 (2.3%) of roughly 360,000 compounds were called active. This excerpt belongs to a sample that is enriched for actives. Values without a mark were called inactive. Cut-off read from the data, not from the text of the source: active = inhibition above about 27%; inactive = the rest.

molecular target: Fructose-bisphosphate aldolase (Mycobacterium tuberculosis (strain ATCC 25618 / H37Rv)) (UniProt P9WQA3); assay: M. tuberculosis aldolase activity blockers – biochemical, fluorescence, strain H37Rv, primary screen (AID 588726);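 note: 0% = vehicle and 100% = reference inhibitor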; conditions: purified M. tuberculosis FBA, fluorescence read-out, at 1 µM, stronger effect = higher value
Sequence (P9WQA3 whole entry, looked up): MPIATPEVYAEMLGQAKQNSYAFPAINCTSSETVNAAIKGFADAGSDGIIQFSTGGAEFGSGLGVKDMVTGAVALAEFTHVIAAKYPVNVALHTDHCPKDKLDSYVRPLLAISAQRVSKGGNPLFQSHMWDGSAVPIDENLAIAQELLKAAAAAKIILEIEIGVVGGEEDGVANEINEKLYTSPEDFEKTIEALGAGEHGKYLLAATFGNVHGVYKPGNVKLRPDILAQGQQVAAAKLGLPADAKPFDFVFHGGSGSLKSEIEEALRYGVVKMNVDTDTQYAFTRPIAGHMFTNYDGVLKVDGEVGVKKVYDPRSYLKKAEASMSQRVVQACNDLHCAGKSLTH

| SMILES | inhibition |
| --- | --- |
| CCc1ccc(N2CC(C(=O)NC3=NCCS3)CC2=O)cc1 (stereo not given) | 4.59% |
| O=C(CN1C(=O)NC2(CCCCC2)C1=O)NCCC1=CCCCC1 | 1.11% |
| CN(C)C(=O)CCC(=O)N1CCCCC1C(=O)Nc1ccc(Oc2ccccc2F)cc1 (stereo not given) | -1.93% |
| CC(=O)NCCC(=O)Nc1nc(C)c(Cc2ccc3c(c2)OCO3)s1 | -0.89% |
| CCC(=O)c1ccc(OCC(=O)OCC(=O)N2CCc3ccccc3C2)cc1 | 6.24% |
| O=C(c1cc(-c2ccc(Cl)s2)nc2ccccc12)N1CCOCC1 | 93.6% (active) |
| Cc1cc(C)n(-c2nc(O)cc(=O)[nH]2)n1 | -2.32% |
| COc1cccc(NC(=O)CSc2nnc(C3CCCCC3)n2N)c1 | -1.25% |
| CC(=O)N1CCN(S(=O)(=O)c2c(F)cc(F)c(Cl)c2F)CC1 | -0.88% |
| COc1ccccc1CN(C)C(=O)c1cc2ccccc2o1 | 2.4% |
| COc1cccc(N(CC(=O)NC2CCCC2)C(=O)Cn2nnc(-c3ccc(C)o3)n2)c1 | 2.95% |
| CCc1ccc(Oc2coc3cc(O)ccc3c2=O)cc1 | 70.2% (active) |
| COc1ccc(-c2cc(C(=O)n3cnc4ccccc43)c3ccccc3n2)cc1 | 113% (active) |
| CCCn1c(=O)c(C(=O)Nc2cc(C)ccn2)c(O)c2ccccc21 | 1.3% |
| CN1C(=O)C2(OCCCO2)c2cc(Cl)ccc21 | 1.91% |
| CSc1ccc(/C=N/N2CCN(Cc3ccccc3Cl)CC2)cc1 | -4.01% |
| CCOC(=O)c1cc2cc(C)ccc2[nH]1 | 31.8% (active) |
| Cc1ccc(Cc2c(-c3ccco3)nc3ccc(Cl)cn23)cc1 | 6.29% |
| COc1ccccc1N1N=C(c2cccs2)CC1c1ccccc1 (stereo not given) | 39.5% (active) |
| COc1cccc(NC(=O)CN(C)C(=O)c2cc(Cl)nc3ccccc23)c1 | 2.95% |
| CC(C)NC(=S)Nc1cccc2cnccc12 | -1.91% |
| Cc1ccc(Nc2ccccc2N)cc1 | 8.06% |
| CC(=O)Nc1ccc(Sc2ccccc2C(=O)N2CCCC2)cn1 | 1.32% |
| CC[C@@H](C)[C@H](NC(=O)CCc1c(C)c2cc3c4c(oc3c(C)c2oc1=O)CCCC4)C(=O)O | 27.5% (active) |

| SMILES | inhibition |
| --- | --- |
| Cn1cccc1C(C#N)c1ccccc1C#N (stereo not given) | -1.4% |
| Cc1noc(C)c1C(=O)OCC(=O)N1CCN(S(=O)(=O)c2ccc3ccccc3c2)CC1 | 3.46% |
| Cn1nc(C(C)(C)C)c([N+](=O)[O-])c1C(N)=O | 1.86% |
| COc1cccc(NC(=O)COc2cc(C)cc3oc(=O)cc(C)c23)c1 | 7.86% |
| CC(C)C(=O)N1CCC2(CC1)Oc1ccc(F)cc1C(=O)C21CC(c2ccccc2)=NO1 (stereo not given) | 4.59% |
| CC1CCCN(S(=O)(=O)c2ccc(-c3ccc(=O)[nH]n3)o2)C1 (stereo not given) | 3.28% |
| CCOC(=O)NN1C(=O)c2ccccc2NC1c1ccccc1O (stereo not given) | 26.2% |
| Cc1ccc(NC(=O)CN(C)C(=O)c2ccc(Br)o2)cc1 | 0.61% |
| O=C(CN1C(=O)NC2(CCCC2)C1=O)Nc1ccc(F)c(F)c1F | -0.1% |
| CCN(C(=O)COC(=O)CCC(=O)c1cccs1)C1CCCCC1 | 4.65% |
| CC1CC(NC(=O)/C(C#N)=C/c2ccc[nH]2)CC(C)(C)C1 (stereo not given) | -0.18% |
| COC(=O)N1CN(C(=O)OC)CN(C(=O)OC)C1 | 0.37% |
| Cc1ccc(S(=O)(=O)N2CCN(C(=O)CSc3cc(C)ccc3C)CC2)c(C)c1 | 29.2% (active) |
| CCCc1cc(C(=O)N2CCCC(CO)(CCCc3ccccc3)C2)n(C)n1 (stereo not given) | -1.51% |
| Nn1c(SCC(=O)Nc2nccs2)nncc1=O | -1.98% |
| COc1ccc(C(=O)NC2CCN(C(=O)Nc3ccc(F)cc3)CC2)cc1 | -0.69% |
| CN1CCN(CCCNC(=O)c2ccc(/C=C3\Oc4ccccc4N(Cc4ccc(Cl)cc4)C3=O)cc2)CC1 | 80.8% (active) |
| COc1ccc(C2=NN(c3ccccc3)C(c3cccs3)C2)cc1 (stereo not given) | 113% (active) |
| CC(C)(C)NC(=O)c1cc(NC(=O)c2ccco2)cc(NC(=O)c2ccco2)c1 | 1.27% |
| O=[N+]([O-])c1cccc(C=NN=Cc2ccccc2O)c1 | 1.54% |
| Cc1nc2ccc(NC(=O)C3CCCCC3)cc2s1 | 2.5% |
| COc1ccc(S(=O)(=O)Nc2ccc3oc(C)c(C(C)=O)c3c2)cc1 | 0.55% |
| COc1ccc(C(=O)Cn2nnc(-c3ccc(N4CCOCC4)cc3)n2)cc1OC | -1.43% |
| COc1cc(/C=C/C(=O)O)cc(S(=O)(=O)Nc2ccccc2SC)c1OC | -0.58% |

| SMILES | inhibition |
| --- | --- |
| O=C(COc1ccc(Cl)cc1Cl)NCCCNC(=O)c1cnccn1 | 4.96% |
| CC(C)=CCN1CCN(Cc2ccc(Oc3ncccn3)cc2)CC1CCO (stereo not given) | 0.18% |
| C/C(O)=C\c1nc(=O)c2c(C)cc(C)nc2n1-c1ccccc1 | 4.59% |
| COc1cccc(NC(=O)C2(C)CCN2Cc2ccccc2Cl)c1 (stereo not given) | 3.88% |
| CC(C)n1c(-c2cccs2)nc2ccccc21 | 32.3% (active) |
| COc1ccc(N2CCN(C(=O)COc3ccc4c(C)cc(=O)oc4c3)CC2)cc1 | 14.8% |
| CN(Cc1ccc(C(F)(F)F)cc1)C(=O)[C@H]1O[C@@H](n2cnc3c(N)ncnc32)[C@H](O)[C@@H]1O | -0.98% |
| CCc1ccc(NC(=O)CCNS(=O)(=O)c2cccs2)cc1 | -1.53% |
| COc1ccc2c(c1)C(=C(C#N)C#N)C(=O)N2CCc1ccccc1 | 0.52% |
| Cc1nc2ccccn2c(=O)c1NC(=O)c1cccs1 | 3.76% |
| O=c1c(-c2ccccc2)coc2c(CN3CCOCC3)c(O)ccc12 | 36.3% (active) |
| Cc1oc2c(C)c3oc(=O)c(CC(=O)N[C@@H](CC(C)C)C(=O)N[C@@H](Cc4ccccc4)C(=O)O)c(C)c3cc2c1C | 14.5% |
| Cc1nc(C(=O)NCc2ccccc2)sc1C1(C)CC(c2cccnc2)=NO1 (stereo not given) | -0.93% |
| CCC1C(=O)c2ccccc2N(C)C1=O (stereo not given) | 34.5% (active) |
| CC(C)C(C)(C#N)NC(=O)CSc1nc2scc(-c3ccccc3)c2c(=O)[nH]1 (stereo not given) | -1.25% |
| O=C(Cc1cccs1)N(CC1CCCO1)C1(C(=O)NC2CCCCC2)CCCCC1 (stereo not given) | -1.48% |
| Cc1nnc(NC2=NCCCCC2)o1 | 2.72% |
| COc1ccc(C2CC(c3cccs3)=NN2C(=O)COC(=O)c2cc3ccccc3cc2O)cc1OC (stereo not given) | -0.95% |
| CC(C)c1ccc(N(C(=O)c2ccco2)C(C(=O)NC2CCCC2)c2cccnc2)cc1 (stereo not given) | -3.97% |
| N#Cc1cccc(OC(=O)c2ccc3c(=O)n4c(nc3c2)CCC4)c1 | 1.39% |
| O=C(OC1CCOC1=O)c1ccc(-c2nc3ccccc3s2)s1 (stereo not given) | 36.7% (active) |
| COCCCn1c(C(=O)NC2CCCCC2)cc2c(=O)n3cccc(C)c3nc21 | 37.6% (active) |
| Nc1ccccc1C(=O)NC1CCCCNC1=O (stereo not given) | 68.5% (active) |
| CCC(=O)Nc1c(S(=O)(=O)c2ccccc2)c2nc3ccccc3nc2n1Cc1ccccc1 | 71.7% (active) |

| SMILES | inhibition |
| --- | --- |
| Cc1nn(Cc2ccccc2)c(C)c1C(=O)NCCCN1CCCC1=O | -1.19% |
| Clc1ccc(CSc2nnc([C@@H]3CCCN3)o2)cc1 | 4.22% |
| COc1ccc(-c2ccc(CCC(=O)O)n2NC(=O)c2ccc(C(C)(C)C)cc2)cc1 | 3.01% |
| Cc1nc(-c2ccccc2)cn2c1nc1ccccc12 | 119% (active) |
| COc1ccc(CCNS(=O)(=O)c2ccc(F)cc2)cc1OC | 0.71% |
| CC1(C)Cc2cccc(OCC(=O)N3CCN(c4ccc([N+](=O)[O-])cc4)CC3)c2O1 | -5.39% |
| Cc1cc(C(=O)OCC(=O)Nc2nnc(C(C)C)s2)c2ccccc2n1 | 1.64% |
| CCCCNC(=O)CCNC(=O)c1ccc(C(C)(C)C)cc1 | -0.2% |
| CC(C)C(=O)Nc1ccc2c3c(cccc13)CC2 | -0.4% |
| Cc1nc2nc(COc3ccccc3)[nH]n2c(=O)c1Cc1ccccc1 | 1.84% |
| O=C(CSc1nc(-c2ccccc2)cs1)Nc1cccc([N+](=O)[O-])c1 | 0.01% |
| O=C1NC(c2cc3c(cc2Cl)OCO3)Oc2ccccc21 (stereo not given) | 0.96% |
| C[N+]1(CCNC(=O)/C=N/O)CCCCC1 | 4.51% |
| C[C@H](NC(=O)c1ccccc1Cl)C(=O)OCCOc1cccc(Cl)c1 | 4.6% |
| Cc1cc(C)c2nc3nc(C)cc(C)c3c(N)c2c1 | 42.9% (active) |
| O=C(NC1CCCCC1)c1ccc2c(=O)n(CC3CCCO3)c(=O)[nH]c2c1 (stereo not given) | -9.09% |
| N#Cc1c(-c2ccccc2)c(-c2ccccc2)n[nH]c1=O | -6.25% |
| COc1cc(CO)ccc1OCC(=O)Nc1cccc2ccccc12 | -1.87% |
| COc1ccc(-c2cc(C(=O)Nc3ccccc3O)c3ccccc3n2)cc1 | 28.8% (active) |
| Cc1ccccc1N1CCN(CCCN2C(=O)C3CCCCN3C2=O)CC1 (stereo not given) | 0.31% |
| CCSC1(SCC)N=C(N)C2(C#N)C(c3ccccc3)NC(C)=CC12C#N (stereo not given) | 4.9% |
| C/C(=C\c1ccco1)CN1CCC(N2CCC(C(=O)N3CCOCC3)CC2)CC1 | -2.26% |
| O=S(=O)(c1cccc(C(F)(F)F)c1)N1c2ccccc2-n2cccc2C1c1cccnc1 (stereo not given) | -0.16% |
